This is an account of results in PubChem BioAssay (NCI).

SMILES strings stand for the structures. Values joined by “and” are separate entries in the source; they are usually repeats but may differ in a detail not shown here. Identical values can stand only once. This is part of a sample that, as a whole, favours compounds with a hit. Of some 83,000 tested, about 20% had one in any assay.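 Cell lines were cultured in 96-well plates, exposed to a single compound concentration, and assessed for percent growth 48 hours later.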 Active and inactive are the calls of the source. The calls were made as follows: active = growth percent below 10; inactive = the rest.

Common to all, as to experiment: NCI-60 one-dose screen, 48 h (100 = growth as untreated, 0 = no growth, -100 = all killed)
Holding throughout (conditions): 10 µM unless noted

The test system of assay [1] is NCI-H23 lung.
The test system of assay [2] is NCI-H226 lung.
In assay [3] the test system is NCI-H322M lung.
Assay [4] concerns HOP-62 NSCLC.
Assay [5] concerns NCI-H460 lung.
Assay [6] deals with HOP-92 NSCLC.
Assay [7] concerns NCI-H522 lung.
The subject of assay [8] is A549/ATCC NSCLC.
In assay [9] the test system is 786-0 renal.
Assay [10] has as its system COLO 205 colon.
Assay [11] relates to DU-145 prostate.
The subject of assay [12] is K-562 leukemia.
For assay [13], the system named is MALME-3M melanoma.
Assay [14] deals with MDA-MB-231 breast.
Assay [15] concerns RXF 393 renal.
Assay [16] has as its system SF-268 CNS.
Assay [17] relates to SF-295 CNS.
Assay [18] has as its system SF-539 CNS.
Assay [19] deals with UACC-257 melanoma.
Assay [20] concerns M14 melanoma.

`O=C(Nc1ccc(Br)cc1)c1cc(Br)ccc1O`: the growth was 0.675% (active) and -16.7% (active) in assay [1]; 18.2% (inactive) and -33.2% (active) in assay [2]; -15.9% (active) and 1.23% (active) in assay [3]; 20.2% (inactive) and -5.46% (active) in assay [4]; 2.62% (active) and 3.86% (active) in assay [5]; -23% (active) and -12% (active) in assay [6]. For the same molecule, the growth in assay [7] was -13.8% (active) and 2.52% (active); in assay [8], 14.8% (inactive) and 14.7% (inactive); in assay [9], 0.723% (active) and 2.62% (active); in assay [10] it was 92.9% (inactive) and -42.3% (active); in assay [11], 19.9% (inactive) and 8.81% (active); in assay [12], 9.25% (active) and -22.8% (active). Moreover, the growth in [13] was -31.4% (active) and -27.8% (active); in [14], -36.1% (active) and -21.9% (active); in assay [15] it was 2.31% (active) and 38.3% (inactive); in assay [16], 9.39% (active) and 9.12% (active); in [17], -22.6% (active) and -16.5% (active); in [18], 18.3% (inactive) and -1.29% (active). The growth in [19] is 14% (inactive) and 8.51% (active); in assay [20], 8.56% (active) and 8.13% (active).
On to `Cc1ncsc1CCO`, for which the growth in assay [1] was 96% (inactive) and 94.8% (inactive); in assay [2], 95.8% (inactive) and 103% (inactive); in assay [3], 126% (inactive) and 89.4% (inactive); in assay [4] it was 103% (inactive) and 106% (inactive); in [5] it was 118% (inactive) and 106% (inactive); in [6], 91.2% (inactive) and 97.8% (inactive). The growth was 94.5% (inactive) and 85.9% (inactive) in assay [7]; 105% (inactive) and 96.9% (inactive) in [9]; 118% (inactive) and 116% (inactive) in [10]; 112% (inactive) and 105% (inactive) in assay [11]; 103% (inactive) and 108% (inactive) in assay [12]; 118% (inactive) and 86.2% (inactive) in [13]. Besides, the growth in assay [14] was 103% (inactive) and 105% (inactive); in [15] it was 99% (inactive) and 133% (inactive); in [16], 101% (inactive) and 94.3% (inactive); in assay [17] it was 101% (inactive) and 100% (inactive); in assay [18], 111% (inactive) and 99.6% (inactive); in assay [19] it was 106% (inactive) and 92.9% (inactive). For the same molecule, the growth in assay [20] is 107% (inactive) and 95.3% (inactive).
For the molecule `COc1cc(Nc2nc3ccccc3nc2NS(=O)(=O)c2ccc(NC(=O)c3ccc(C)c(OC)c3)cc2)cc(OC)c1`, the growth was 48.3% (inactive) and 19.8% (inactive) in assay [1]; 70.8% (inactive) and 6.54% (active) in assay [2]; 49.3% (inactive) and -6.86% (active) in assay [3]; 44.1% (inactive) and -1.64% (active) in [4]; 44.4% (inactive) and 10.5% (inactive) in assay [5]; -26.5% (active) in assay [6]. The growth in [7] is 40.9% (inactive) and 2.82% (active); in assay [9], 69.5% (inactive) and -19.2% (active); in assay [10] it was 66% (inactive) and -11.6% (active); in [11], 63.2% (inactive) and 12.9% (inactive); in assay [12] it was 63% (inactive) and 29.3% (inactive); in assay [13], 30.7% (inactive) and -18.6% (active). The growth in [14] is 77.2% (inactive) and 13.5% (inactive); in assay [15], 75.1% (inactive) and -38.8% (active); in assay [16], 54.8% (inactive) and 18.2% (inactive); in assay [17], 41.7% (inactive) and -32.8% (active); in assay [18], 62.7% (inactive) and -35.7% (active); in assay [19], 74.7% (inactive) and -18.8% (active). Besides, the growth in assay [20] was 64.1% (inactive) and 8.75% (active).
On to `Nc1ccc2ccc(N)cc2c1`, for which the growth in assay [1] is 69.7% (inactive); in assay [2], 95.7% (inactive); in assay [3], 69.1% (inactive); in assay [4], 86% (inactive); in [5], 91.7% (inactive); in assay [6] it was 101% (inactive). For the same molecule, the growth in assay [8] was 82.5% (inactive); in assay [9] it was 94.3% (inactive); in assay [10] it was 89.6% (inactive); in assay [11], 96.1% (inactive); in assay [12], 57.3% (inactive); in assay [13] it was 33.1% (inactive). Moreover, the growth in assay [14] is 62.1% (inactive); in assay [15] it was 88.1% (inactive); in [16] it was 84.3% (inactive); in assay [17], 72.1% (inactive); in assay [18], 107% (inactive); in assay [20], 84.1% (inactive).
